Experimental data as given in PubChem BioAssay AID977607 (Broad Institute, 2014).
The whole screen tested about 1,500 compounds, of which about 460 (31%) were called active. Inconclusive results (about 1%) are left out.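 Rule for the calls: active = curve reaches 40% activation over neutral controls at an AC40 no higher than the top valid tested concentration; inconclusive = no clear call, values can overlap the other calls; inactive = signal moving opposite to the expected increase, and the rest.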 Not all results are given here. Measured potencies and affinities stand elsewhere.

test: activators of glucose-dependent insulin secretion, dose response, cell-based, INS-1E, Gaussia luciferase, luminescence, cherry-pick, set 2 (AID 977607); settings: INS-1E GLuc insulin secretion reporter, 2-3 h, active compounds read high; at 35 µM, 100% = signal doubled over neutral wells unless noted;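 note: 0% = median of the plate neutral control wells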

Max activation, inactive:
COc1ccc(N2CC(NS(=O)(=O)c3cccs3)CC2=O)cc1OC (configuration not stated) -12.7% [at 11 µM, 100% = signal doubled over neutral wells]
COc1ccc(-c2nc(CCNC(=O)c3ccco3)cs2)cc1OC 53% [at 0.015 µM, 100% = signal doubled over neutral wells]
COc1ccc(C2=NN(C(=O)c3ccco3)C(c3ccco3)C2)cc1OC (configuration not stated) 9.84% [at 0.42 µM, 100% = signal doubled over neutral wells]
COc1ccc2c(c1)[C@@]1(OCCC=C[C@H]1C)C(=O)N2CC1CC1 15.8% [at 11 µM, 100% = signal doubled over neutral wells]
O=C(NNC(=O)c1cc2cc3ccccc3nc2s1)c1cccc(C(F)(F)F)c1 -20.1% [at 0.015 µM, 100% = signal doubled over neutral wells]
CC(C)Cc1nc2oc3c(NCc4cccnc4)ncnc3c2c2c1CCC2 30.3% [at 0.42 µM, 100% = signal doubled over neutral wells]
CCc1ccc2c(c1)cc(CN(Cc1ccco1)C(C)=O)c1nnnn12 -18.4% [at 0.005 µM, 100% = signal doubled over neutral wells]
O=C(Nc1nccs1)c1cc(N2CCOCC2)nc2ccccc12 -23.7%
COc1ccc(-c2nc(N3CCC(C)CC3)[nH]c(=O)c2C#N)cc1 28.1% [at 11 µM, 100% = signal doubled over neutral wells]
COc1cccc(-n2c(=O)n(Cc3ccccc3)c(=O)c3[nH]cnc32)c1C 14.5%
COc1ccc(C)c(-n2c(=O)n(Cc3ccccc3)c(=O)c3[nH]cnc32)c1 38.9% [at 0.42 µM, 100% = signal doubled over neutral wells]
CCc1nc2c(OCc3ccccc3C)cccn2c1N(C)C(=O)c1ccco1 -25.5%
C=CCNC(=S)Nc1ccc2cn[nH]c2c1 -18.8% [at 0.0016 µM, 100% = signal doubled over neutral wells]
O=C(Nc1ccnn1C1CCN(C2CCC2)CC1)c1ccccc1Cl -5.42%
COc1ccc(N2C(=O)CC(Sc3nc(C)cc(C)c3C#N)C2=O)cc1 (configuration not stated) -11.1% [at 11 µM, 100% = signal doubled over neutral wells]
CCNc1nc(NCC)nc(Nn2cnnc2)n1 -14.4% [at 0.42 µM, 100% = signal doubled over neutral wells]
CC(C)Cn1nc(-c2ccccc2)c2ccccc2c1=O -16.6% [at 0.0016 µM, 100% = signal doubled over neutral wells]
Cc1ccc(-c2[nH]nc3c2C(c2cccnc2)C(C#N)=C(N)O3)cc1 (configuration not stated) 36.3% [at 0.0016 µM, 100% = signal doubled over neutral wells]
COCCNc1nc(NCCCN(C)C)c2sccc2n1 -23.1%
COCCNc1nc(Oc2ccc(C(N)=O)cc2)c2sccc2n1 -20.7% [at 0.0016 µM, 100% = signal doubled over neutral wells]
CCCN1Cc2cccc(C(=O)NCc3ccccc3)c2C1=O -24.8% [at 0.046 µM, 100% = signal doubled over neutral wells]
Cc1ccc2c(c1)CCCN2C(=O)c1ccc2c(c1)OCO2 -14.4% [at 0.0016 µM, 100% = signal doubled over neutral wells]
CCOc1ccc(CCNC(=O)COC(=O)c2cccnc2SC)cc1OCC -22.4% [at 0.0016 µM, 100% = signal doubled over neutral wells]
CCOc1ccc(CCNC(=O)COc2cccc(-n3cnnn3)c2)cc1OCC -22.6% [at 0.005 µM, 100% = signal doubled over neutral wells]
COc1ccccc1Nc1c2c(nc3ccc(N)cc13)CCCC2 -15.8% [at 0.135 µM, 100% = signal doubled over neutral wells]
CCc1nc2n[nH]c(N)c2c2c1CCCC2 65.3%
CCc1cc(=O)oc2c(CNCc3ccc(OC)cc3OC)c(O)c(Cl)cc12 20.4%
COCCNC(=O)c1cc2c(c(-c3cccc(C#Cc4ccc(OC)c(OC)c4)c3)n1)[C@H](CCO)N(S(=O)C(C)(C)C)C2 (some centres not stated) 8.82% [at 11 µM, 100% = signal doubled over neutral wells]
CC(C)(C)c1ccc(S(=O)(=O)N2CC(C(=O)O)Oc3ccc(Cl)cc32)cc1 (configuration not stated) -11.3% [at 0.015 µM, 100% = signal doubled over neutral wells]
COc1ccc(C(=O)Nc2nnc(-c3cccs3)s2)cc1 -13.2% [at 0.135 µM, 100% = signal doubled over neutral wells]
Cc1ccccc1C(=O)NC1CCSC1=O (configuration not stated) -21.5% [at 0.005 µM, 100% = signal doubled over neutral wells]
CN(C)CCCN(C(=O)CCOc1ccccc1)c1nc2c(F)cccc2s1 -32.2% [at 11 µM, 100% = signal doubled over neutral wells]
OC1(C#Cc2c(-c3ccsc3)sc3ccccc23)CCCCC1 50.8%
Cc1cc(-c2ccccc2)n2nc(N)nc2n1 -24.8% [at 0.046 µM, 100% = signal doubled over neutral wells]
O=c1c2ccccc2nnn1Cc1ccccc1 -23.5% [at 0.42 µM, 100% = signal doubled over neutral wells]
Cc1ccc2nc(N3CCN(C(=O)CCCC(=O)O)CC3)nc(-c3ccccc3)c2c1 12.5% [at 11 µM, 100% = signal doubled over neutral wells]
COC(C)(C)c1cc(C(C)(C)C)nc(N)n1 -18.4% [at 0.005 µM, 100% = signal doubled over neutral wells]
COc1cccc(-n2c(=O)c3ccccc3n(CC(=O)NCC3CCCO3)c2=O)c1 (configuration not stated) -15.9% [at 0.015 µM, 100% = signal doubled over neutral wells]
O=C(COc1ccccc1)N(Cc1cccc(F)c1)C1CCS(=O)(=O)C1 (configuration not stated) -16.7% [at 3.8 µM, 100% = signal doubled over neutral wells]
CC(Oc1ccc2c3c(c(=O)oc2c1)CCCC3)C(=O)NCc1cccnc1 (configuration not stated) 27.7% [at 0.42 µM, 100% = signal doubled over neutral wells]
O=C(COC(=O)c1cccnc1Cl)Nc1cc(S(=O)(=O)N2CCCCCC2)ccc1Cl -32.2%
CCOc1ncccc1C(=O)NC(C)CCc1ccccc1 (configuration not stated) 29.7%
COc1cc(OC)c(OC)cc1CCC(C)NC(=O)Cc1ccccc1 (configuration not stated) 27.7% [at 0.005 µM, 100% = signal doubled over neutral wells]
C[C@H]1CN=C(N(C)C)N1CC1CCCC1 -12% [at 0.015 µM, 100% = signal doubled over neutral wells]
Cc1ccc(C(=O)N2CCN3C(=O)c4ccccc4C23c2ccccc2)cc1 (configuration not stated) -24.9%
CN(Cc1ccccc1)c1nc2c(c(=O)[nH]c(=O)n2C)n1Cc1ccccc1 14.1% [at 11 µM, 100% = signal doubled over neutral wells]
CCCCCCn1c(SCC(C)C)nc2c1c(=O)[nH]c(=O)n2C 12.8%
Cn1c(=O)[nH]c(=O)c2c1nc(NC1CCCC1)n2Cc1ccccc1 -12.1% [at 0.0016 µM, 100% = signal doubled over neutral wells]
C=CCn1c(SCc2ccccc2)nc2c1c(=O)[nH]c(=O)n2C -13.1% [at 0.015 µM, 100% = signal doubled over neutral wells]
O=C(O)C(Cc1ccc(O)cc1)N1C(=O)c2ccccc2C1=O (configuration not stated) -22% [at 0.046 µM, 100% = signal doubled over neutral wells]
COc1ccc(CCN(C)C(=O)Cn2c(=O)oc3ccccc32)cc1OC -16.4%
CCOc1ccc2oc(C(=O)N(C)CCc3ccc(OC)c(OC)c3)c(C)c2c1 47.7%
Cc1ccc(Nc2ncnc3sccc23)c(C)c1 -16% [at 0.015 µM, 100% = signal doubled over neutral wells]
CCCCc1c(-c2ccccc2OC)ncn1C(C)c1ccccc1 (configuration not stated) 37.1%
CCCCc1c(-c2ccccc2OC)ncn1Cc1ccc(C)cc1 -22.3% [at 11 µM, 100% = signal doubled over neutral wells]
COc1ccc(CCN2C(=O)CC(Cc3ccccc3)C2=O)cc1OC (configuration not stated) -9.21% [at 0.046 µM, 100% = signal doubled over neutral wells]
CCOc1cc(C2C3=C(CC(C)(C)CC3=O)Nc3n[nH]c(C)c32)ccc1O (configuration not stated) -17.9% [at 0.015 µM, 100% = signal doubled over neutral wells]
